Here are results for 16 compounds from PubChem BioAssay.

For experiment [1], the system named is Plasmodium falciparum Sir2 (PF13_0152, Sir2A). Briefly: pfSir2 binders on small-molecule microarrays, primary screen, biochemical, small-molecule microarray, 635 nm fluorescence (AID 1098).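 Further: score merges spot fluorescence intensity with its signal-to-noise ratio.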 The conditions noted are these: small-molecule microarray binding, fluorescence 635 nm; higher = more signal.
The nature of experiment [2]: small-molecule microarray binders of probe aDKK1, primary screen, biochemical, biotinylated probe, 635/667 nm fluorescence (AID 1099).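 Further: score merges 667nm spot fluorescence with signal to noise across triplicate slides; reference of the scale not given here.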 The conditions noted are these: higher = more signal.
A short description of experiment [3]: small-molecule microarray binders of probe aCHRDL2, primary screen, biochemical, biotinylated probe, 635/667 nm fluorescence (AID 1100). To be noted: higher = more signal.
A short description of experiment [4]: splicing luciferase reporter signal modulators, primary screen, spliceosome inhibition project, cell-based, HEK293, splice +/- reporter (AID 1101).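 Further: HEK293 cells carrying a splicing-competent luciferase reporter gene; test concentration not given here.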 To be noted: luminescence, 24 h, higher = more signal, called active from +8 up or from −8 down. A general note: A reporter such as luciferase makes a cellular process visible.
Experiment [5] concerns the target Fibroblast growth factor 10 (Homo sapiens) (UniProt O15520). As to the kind of experiment: FGF10 binders on small-molecule microarrays, primary screen, biochemical, small-molecule microarray, 635 nm fluorescence (AID 1102). The conditions noted are these: FGF10 binding, fluorescence 635 nm, higher = more signal.
For experiment [6], the system named is glycogen synthase kinase-3 (GSK3A per assay name; protocol says GSK3B). As to the kind of experiment: GSK3 binders on small-molecule microarrays, primary screen, biochemical, small-molecule microarray, 635 nm fluorescence, GSK3A (AID 1103). Further: the record names both GSK3A and GSK3B. The conditions noted are these: small-molecule microarray binding, fluorescence 635 nm; higher = more signal.
Experiment [7] has as its target Epidermal growth factor receptor (Homo sapiens) (UniProt P00533). As to the kind of experiment: EGFR binders on small-molecule microarrays, primary screen, biochemical, small-molecule microarray, 635 nm fluorescence (AID 1104).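 Further: score merges 667 nm emission intensity with spot signal to noise over triplicate slides.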 The conditions noted are these: EGFR binding, higher = more signal.
In experiment [8] the target is Follistatin-related protein 3 (Homo sapiens) (UniProt O95633). Briefly: FSTL3 binders on small-molecule microarrays, primary screen, biochemical, small-molecule microarray, 635 nm fluorescence (AID 1105).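 Further: score merges emission near 667 nm and signal to noise per printed spot across three slides.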 To be noted: FSTL3 binding, higher = more signal.
For experiment [9], the target named is Dickkopf-related protein 1 (Homo sapiens) (UniProt O94907). As to the kind of experiment: DKK1 binders on small-molecule microarrays, primary screen, biochemical, small-molecule microarray, 635 nm fluorescence scan (AID 1106).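 Further: score merges emission near 667 nm with signal to noise over three replicate slides.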 The conditions noted are these: DKK1 binding, higher = more signal.
Experiment [10] deals with Inhibin beta A chain (activin A). Briefly: INHBA (activin A) binders on microarrays, primary screen, biochemical, small-molecule microarray, 635 nm fluorescence scan (AID 1107).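 Further: mouse activin A protein probed at 4.33 µg/mL on printed slides; score merges bound-protein fluorescence near 667 nm with spot signal-to-noise.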 To be noted: small-molecule microarray binding, higher = more signal.

Calls of active or inactive are those of the source.

Chain of Epidermal growth factor receptor (Homo sapiens) (P00533 whole entry, looked up): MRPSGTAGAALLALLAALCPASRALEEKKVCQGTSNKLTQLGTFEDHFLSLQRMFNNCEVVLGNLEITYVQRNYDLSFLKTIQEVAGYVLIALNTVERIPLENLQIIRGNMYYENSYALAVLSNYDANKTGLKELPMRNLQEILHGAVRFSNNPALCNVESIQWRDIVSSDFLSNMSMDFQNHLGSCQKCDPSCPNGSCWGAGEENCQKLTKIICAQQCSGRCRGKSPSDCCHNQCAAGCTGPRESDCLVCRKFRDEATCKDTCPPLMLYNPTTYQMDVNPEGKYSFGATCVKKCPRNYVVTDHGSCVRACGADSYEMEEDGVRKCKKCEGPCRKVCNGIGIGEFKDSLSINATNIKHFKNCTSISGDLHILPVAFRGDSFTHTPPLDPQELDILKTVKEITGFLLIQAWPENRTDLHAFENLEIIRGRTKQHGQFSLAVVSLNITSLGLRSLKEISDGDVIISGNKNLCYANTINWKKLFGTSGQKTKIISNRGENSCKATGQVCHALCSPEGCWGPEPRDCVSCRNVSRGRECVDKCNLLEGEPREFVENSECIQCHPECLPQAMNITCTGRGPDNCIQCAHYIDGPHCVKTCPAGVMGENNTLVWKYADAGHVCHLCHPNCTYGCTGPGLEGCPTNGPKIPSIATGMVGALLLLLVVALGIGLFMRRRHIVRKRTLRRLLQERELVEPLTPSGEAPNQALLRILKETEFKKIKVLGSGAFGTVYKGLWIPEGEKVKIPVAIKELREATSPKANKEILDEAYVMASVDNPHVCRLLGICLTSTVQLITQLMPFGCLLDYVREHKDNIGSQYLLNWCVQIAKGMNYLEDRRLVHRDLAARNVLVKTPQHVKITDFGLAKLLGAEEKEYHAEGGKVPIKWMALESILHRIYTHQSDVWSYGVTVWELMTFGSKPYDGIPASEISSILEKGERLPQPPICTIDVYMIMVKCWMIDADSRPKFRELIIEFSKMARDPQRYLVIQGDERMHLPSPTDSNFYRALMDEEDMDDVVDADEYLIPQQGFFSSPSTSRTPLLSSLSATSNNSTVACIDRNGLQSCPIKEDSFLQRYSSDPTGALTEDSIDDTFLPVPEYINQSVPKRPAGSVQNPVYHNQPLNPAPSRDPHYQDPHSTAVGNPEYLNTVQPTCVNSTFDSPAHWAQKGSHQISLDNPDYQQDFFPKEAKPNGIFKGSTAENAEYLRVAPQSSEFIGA
Chain of Fibroblast growth factor 10 (Homo sapiens) (O15520 whole entry, looked up): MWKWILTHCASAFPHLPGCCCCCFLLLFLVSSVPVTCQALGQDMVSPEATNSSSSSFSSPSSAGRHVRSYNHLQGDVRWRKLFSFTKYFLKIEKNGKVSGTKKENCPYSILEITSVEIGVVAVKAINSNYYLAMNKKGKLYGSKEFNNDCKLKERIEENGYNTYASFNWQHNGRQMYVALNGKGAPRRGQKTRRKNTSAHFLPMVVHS
Chain of Dickkopf-related protein 1 (Homo sapiens) (O94907 whole entry, looked up): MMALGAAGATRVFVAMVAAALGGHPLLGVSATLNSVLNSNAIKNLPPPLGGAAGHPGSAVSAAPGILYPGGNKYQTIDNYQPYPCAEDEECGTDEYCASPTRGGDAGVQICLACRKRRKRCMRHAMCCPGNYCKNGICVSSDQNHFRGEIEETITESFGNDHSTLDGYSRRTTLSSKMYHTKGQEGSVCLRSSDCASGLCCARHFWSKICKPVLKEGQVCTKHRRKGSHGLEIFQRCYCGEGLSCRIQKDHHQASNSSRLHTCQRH
Chain of Follistatin-related protein 3 (Homo sapiens) (O95633 whole entry, looked up): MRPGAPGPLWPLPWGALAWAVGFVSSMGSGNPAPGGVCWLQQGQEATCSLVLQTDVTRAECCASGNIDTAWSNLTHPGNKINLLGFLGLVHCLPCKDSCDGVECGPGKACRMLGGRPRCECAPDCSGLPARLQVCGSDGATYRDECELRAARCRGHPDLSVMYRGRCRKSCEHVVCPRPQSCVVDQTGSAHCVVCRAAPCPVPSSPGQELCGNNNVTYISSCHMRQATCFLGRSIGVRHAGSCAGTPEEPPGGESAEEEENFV

Take `CC(C)[Si]1(C(C)C)OCc2cc(C3CC3)nc(-c3ccc(Oc4ccccc4)cc3)c21`: the composite z-score in [1] is -0.777; in [2], 0.15; in [3], 0.056; in [5], -0.382; in experiment [6] it was -0.964; in experiment [7] it was -0.233. The composite z-score in experiment [8] is -0.816; in experiment [9] it was -0.604; in experiment [10], 0.228. Also, the z-score in [4] was -0.654 (inactive).
Regarding `CC(=O)N1CC2(CC2)CC1c1ccccc1` (stereo not given), the composite z-score in experiment [1] was -0.295; in experiment [2], 0.234; in [3], -0.0067; in [5], 0.281; in experiment [6], 0.152; in [7], 0.461. Further, the composite z-score in experiment [8] was -0.154; in experiment [9], -0.0538; in [10] it was 0.791. Also, the z-score in experiment [4] was 0.665 (inactive).
As for `COC(=O)C1=CC(CCCO)=CC(c2cccs2)N(Cc2cccc(OC(F)(F)F)c2)C=C1C(=O)OC` (stereo not given), the composite z-score amounted to 0.0898 in [1]; 0.524 in experiment [2]; 0.574 in [3]; 0.67 in [5]; 1.09 in [6]; 0.179 in [7]. The composite z-score in experiment [8] is 0.989; in [9] it was -0.149; in experiment [10] it was 1.09. In experiment [4], the z-score is 0.955 (inactive).
With `COc1cc2c(cc1O)C(C1CC1)N(C)CC2` (stereo not given), the composite z-score in experiment [1] was 0.353; in [2], 0.211; in [3] it was 0.583; in [5] it was -0.382; in experiment [6], -1.3; in experiment [7], -1.17. Further, the composite z-score in [8] was -0.57; in experiment [9] it was -0.896; in [10], 0.942. Also, the z-score in experiment [4] is -0.451 (inactive).
Turning to `COc1cc2c(cc1O)C=[N+](Cc1sc3ccccc3c1Cl)CC2`, the composite z-score is 0.209 in experiment [1]; 0.0295 in [2]; 0.494 in experiment [3]; -0.0275 in [5]; 0.0717 in experiment [6]; 0.454 in experiment [7]. In addition, the composite z-score in experiment [8] is -0.0687; in experiment [9], 0.396; in experiment [10], 1.19. In addition, the z-score in experiment [4] was 0.134 (inactive).
As for `CC(CO)N1C(=O)[C@]2(C)C3C(=O)OCCC/C=C\[C@H]3OC23C=CCN(c2ccc(Cl)cc2)C(=O)[C@@H]13` (stereo not given in full), the composite z-score is -0.714 in experiment [1]; -0.0842 in experiment [2]; 0.167 in [3]; -0.39 in experiment [5]; -0.558 in experiment [6]; -0.558 in experiment [7]. Further, the composite z-score is -0.798 in [8], -0.0396 in [9] and -0.0439 in [10]. The z-score in experiment [4] was -0.712 (inactive).
Regarding `C=CCOC(=O)[C@@]1(Cc2ccccc2)C[C@H]2CO[C@H](c3ccc(OC)cc3)N2C1=O`, the composite z-score in experiment [1] is 0.335; in [2] it was -0.0298; in experiment [3], -0.0084; in experiment [5], 0.25; in [6], -0.0535; in experiment [7] it was 0.201. The composite z-score in [8] stood at 0.2; in experiment [9], 0.286; in experiment [10] it was 0.351. Moreover, the z-score in experiment [4] is -0.543 (inactive).
As to `Cc1ccc(S[C@]2(C(=O)NCCN3CCOCC3)CC(=O)N(Cc3ccccc3Cl)[C@@H]2c2ccc(CO)cc2I)cc1`, the composite z-score in experiment [1] is 1.65; in experiment [2] it was -0.831; in experiment [3], -0.0429; in experiment [5] it was 0.133; in experiment [6] it was -0.207; in experiment [7] it was -1.29. Also, the composite z-score in experiment [8] was -0.355; in [9], -1.82; in [10] it was 1.07. The z-score in [4] was -0.849 (inactive).
Take `CC(C)=C1C(=O)C(c2ccccc2)=C2CN3C(=O)N(CCc4ccccc4)C(=O)[C@]3(Cc3ccc(C(F)(F)F)cc3)[C@H]21`: the composite z-score in experiment [1] is 1.04; in experiment [2], 1.18; in [3], 1.3; in experiment [5] it was -0.649; in [6], -0.0628; in [7], -1.22. Moreover, the composite z-score in experiment [8] was 0.13; in experiment [9], -1.7; in experiment [10], 0.877. In experiment [4], the z-score was 0.0205 (inactive).
In the case of `CCCCC(CC)C(O)C1C=CC2C(=O)N(C)C(=O)C2N1Nc1ccccc1` (stereo not given), the composite z-score in experiment [1] is 0.579; in [2], 0.559; in [3] it was 0.0302; in experiment [5] it was 0.304; in [6], 0.598; in experiment [7] it was -0.248. The composite z-score in experiment [8] is 0.192; in experiment [9], -0.0617; in experiment [10], 0.864. In experiment [4], the z-score is 1.48 (inactive).
As for `COCC(=C=CC[C@H](O)c1ccccc1OCCO)C[C@H](O)c1ccccn1`, the composite z-score in experiment [1] is 0.34; in [2] it was -0.201; in experiment [3] it was -0.0336; in experiment [5] it was 0.207; in [6] it was -0.115; in experiment [7], -0.299. The composite z-score in experiment [8] is -0.114; in experiment [9], -0.0344; in experiment [10], 0.41. For the same compound, in [4], the z-score is 0.0209 (inactive).
Turning to `COCCOC(=O)N1C(=O)[C@@]2(c3cc(C#CC4=CCCCC4)ccc31)[C@H](c1ccccc1OCCO)N1[C@H](c3ccccc3)[C@H](c3ccccc3)OC(=O)[C@H]1[C@@H]2C(=O)NC[C@H](O)c1ccccc1`, the composite z-score was 1.53 in experiment [1]; 0.036 in experiment [2]; -0.135 in experiment [3]; 1.19 in [5]; 1.3 in experiment [6]; 0.741 in [7]. Also, the results for the composite z-score in experiment [8], in experiment [9] and in [10] were 1.42, 0.752 and 0.755, respectively. Besides, the z-score in experiment [4] is -1.76 (inactive).
Consider `O=C(O)[C@@H]1C[C@@H]2C(=O)N3CCC[C@H]3C(=O)N2[C@@H]1c1ccc(O)cc1`, for which the composite z-score in experiment [1] was determined as 1.51; in [2], 0.857; in experiment [3], 0.11; in experiment [5] it was 0.196; in experiment [6] it was 0.762; in experiment [7] it was 0.426. The composite z-score in experiment [8] worked out at 0.987; in experiment [9] it was 0.975; in experiment [10] it was 0.852. Also, the z-score in experiment [4] was -2.2 (inactive).
For `COCC(=C=CC[C@H](O)c1ccc(CO)o1)CCO`, the composite z-score was 1.39 in experiment [1]; 0.0057 in [2]; -0.336 in experiment [3]; 1.52 in experiment [5]; 0.654 in experiment [6]; -0.294 in experiment [7]. Besides, the composite z-score in [8] stood at 1.19; in experiment [9], 0.352; in [10], 0.569. Further, the z-score in experiment [4] is 0.191 (inactive).
`COC(=O)C1=CC(CCCO)=CC(c2ccc(CN3CCCC3)cc2)N(Cc2cccc(OC(F)(F)F)c2)C=C1C(=O)OC` (stereo not given): the composite z-score in experiment [1] was determined as 1.26; in [2], 0.752; in experiment [3] it was 0.82; in experiment [5], 0.641; in [6], 0.68; in [7], 0.121. For the same compound, the composite z-score in experiment [8] was 0.637; in experiment [9], -0.271; in [10] it was 0.976. The z-score in experiment [4] is -0.656 (inactive).
`CCCC[C@@H](O)C1=C(COC)C[C@H]2C(=O)N(Cc3ccccc3)C(=O)[C@H]2[C@H]1CO`: the composite z-score in [1] is 0.516; in experiment [2], -0.449; in [3], -0.815; in [5] it was 0.822; in experiment [6], 0.464; in experiment [7] it was 0.26. For the same compound, the composite z-score in experiment [8] worked out at 1; in experiment [9], 0.972; in experiment [10] it was 0.44. In addition, the z-score in [4] is 0.296 (inactive).
